Measurements published in PubChem BioAssay (EPA / NIEHS).
Several values for one entry are separate records, joined by “and”; a condition that tells them apart may be missing. Equal entries are not always repeated. Activity calls are given as the source filed them. How the source made its calls: active means hit-call score of the fitted dose curve at least 0.9, where 1 is the maximum; inactive means score below 0.9.

Test: BSK_IMphg_SRB: Viability Assessment in the BioMAP Diversity Plus: IMphg Assay (AID 2284292);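 further: measured one day after compound addition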
Details: primary human endothelial cells with macrophages
Procedure: BSK_IMphg is a cell-based, multiplexed-readout assay that uses venular endothelial cells and macrophages, a human vascular primary cell, with measurements taken at 24 hours after chemical dosing in a microplate: 96-well plate.BSK_IMphg_SRB is an assay component measured in the BSK_IMphg assay. It measures […] related to cell death using Sulforhodamine staining technology.Data from the assay component BSK_IMphg_SRB was analyzed at the endpoint, BSK_IMphg_SRB, in the positive analysis fitting direction relative to DMSO as the negative control and baseline of activity. Using a type of viability reporter, gain or loss-of-signal activity can be used to understand protein changes. To generalize the intended target to other relatable targets, this assay endpoint is annotated to the 'cell morphology' intended target family, where the subfamily is 'cell conformation'.
The levels of cell surface (or secreted, indicated by the prefix "s") biomarker endpoints were measured by ELISA. Overt cytotoxicity to cells in confluent adherent cultures (all systems other than the BT system) was assessed by measuring total protein levels using sulforhodamine B (SRB) staining in parallel cultures at the time of biomarker measurements, indicated as SRB endpoints. For proliferation assays for adherent cell types, individual cell types are cultured at sub-confluence and relative cell numbers quantified by SRB staining at time points optimized for each system (48 h: 3C and CASM3C systems; 72 h: BT and HDF3CGF systems; 96 h: SAg system). SRB was performed by staining cells with 0.1% SRB after fixation with 10% TCA and reading wells at 560 nm.Viability and proliferation of PBMC (T cells) was quantified by Alamar Blue reduction for the SAg and BT systems. For PBMC viability (referred to as PBMC Cytotoxicity within the assay endpoint names), cells were plated (75,000/well in a 96-well plate) and then chemical samples added for 1 h before addition of activators, SEB and TSST-1 (20 ng/mL final concentration each). Cells were incubated for 90 h. Then, Alamar Blue (20 uL/well) (Invitrogen, Cat DAL1100) was added for 6 h, and the plates were read with a fluorescence microplate reader at 546/580 nm (excitation/emission). For PBMC proliferation, cells were plated and activated as above but incubated for only 16 h prior to addition of Alamar Blue. Plates were read after 6 h.

SMILES | outcome | AC50
CN(CCO)S(=O)(=O)C(F)(F)C(F)(F)C(F)(F)C(F)(F)C(F)(F)C(F)(F)C(F)(F)C(F)(F)F | inactive | 
O=P(O)(O)CCC(F)(F)C(F)(F)C(F)(F)C(F)(F)C(F)(F)C(F)(F)C(F)(F)C(F)(F)F | inactive | 
C=CC(=O)OCCC(F)(F)C(F)(F)C(F)(F)C(F)(F)C(F)(F)C(F)(F)C(F)(F)C(F)(F)F | inactive | 
O=C(O)C(F)(F)OC(F)(F)C(F)(F)OC(F)(F)C(F)(F)OC(F)(F)C(F)(F)C(F)(F)C(F)(F)F |  | 53.4 µM (active) and 51.8 µM (active)
O=S(=O)(O)C(F)(F)C(F)(F)C(F)(F)C(F)(F)C(F)(F)C(F)(F)C(F)(F)C(F)(F)C(F)(F)C(F)(F)F | inactive | 
O=P(O)(O)CCC(F)(F)C(F)(F)C(F)(F)C(F)(F)C(F)(F)C(F)(F)F | inactive | 
CN(Cc1cnc2nc(N)nc(N)c2n1)c1ccc(C(=O)N[C@@H](CCC(=O)O)C(=O)O)cc1 | inactive | 
O=C(O)CCC(F)(F)C(F)(F)C(F)(F)C(F)(F)C(F)(F)F | inactive | 
OCC(F)(F)C(F)(F)C(F)(F)C(F)(F)C(F)(F)C(F)(F)C(F)(F)C(F)(F)C(F)(F)C(F)(F)C(F)(F)F | inactive | 
O=C(O)CCC(F)(F)C(F)(F)C(F)(F)C(F)(F)C(F)(F)C(F)(F)F | inactive | 
O=C(CC(=O)C(F)(F)C(F)(F)C(F)(F)F)c1cccs1 |  | 44.9 µM (active) and 39.7 µM (active)
